Reference: PubChem BioAssay (NCATS)
Records with an inconclusive call do not appear. Entries that show only a call come without a potency. Calls of active or inactive are those of the source. Calls come from the whole dose curve; as a rule, active = well fitted inhibition curve with a large enough effect; inconclusive = small, poorly fitted or top-dose-only effect; inactive = flat fitted curve, though single readings scatter.

Assay: qHTS for Inhibitors of Plasmodium falciparum (HB3) proliferation (AID 504318); note: nearly all actives have a fitted effect of over 60% in size
Conditions: P. falciparum HB3 in erythrocytes, SYBR Green DNA, 72 h; series mostly up to 7.21 µM
Excerpt: Plasmodium falciparum is a virulent malarial parasite that kills 1-2 million people worldwide each year. Malaria not only inflicts tremendous suffering and morbidity on the human population, but has dramatically influenced the course of civilization with profound sociological and economic implications (Shah, S. 2010). Transmitted by mosquitoes, the sporozoite form of the parasite enters the blood stream to infect hepatocytes, where they become merozoites that infect red blood cells (erythrocytes). Within erythrocytes, merozoites begin a […] cycle of growth and division, after which the parasite is released to infect new red blood cells. Gametocytes, which form within erythrocytes as well, circulate in the bloodstream and are ingested by the mosquito, thereby completing the life cycle (see CDC website). To profile malarial lines for differential chemical responses and to identify inhibitors of malarial growth, an assay that measures P. falciparum growth and replication within erythrocytes was employed. This assay uses a DNA binding fluorescent dye (SYBR Green) to detect parasite DNA following cell lysis. Because mature erythrocytes lack DNA, only Plasmodium-derived DNA is detected. The P. falciparum line cp250, derived from a malarial isolate from Cambodia, (Mu, J., et al. 2010) was added to the panel of lines, Dd2, HB3, 7G8 and GB4 in this study. Laboratory of Assay Development and Screening Technology [ADST] and NIH Chemical Genomics Center [NCGC] Boston University, Chemistry Department, Center for Chemical Methodology and Library Development [CMLD-BU] NIH National Institute of Allergy and Infectious Diseases [NIAID]
ADST Assay Protocol Summary: The 1536-well SYBR Green viability assay was based on the method of Bennett et al (2004) and described previously in 1536-well format (Yuan J., et al. 2009). For screening 3 ul culture medium was dispensed into 1536 well black clear bottom plates (Aurora Biotechnologies) using a Multidrop Combi (Thermo Fisher Scientific Inc.), 23 nL compounds in DMSO were added by a pin transfer (Cleveland, P.H. and Koutz, P.J, 2005) using a pin tool-based delivery system (Kalypsys), and 5 ul of erythrocytes infected with P. falciparum one of five lines (cp250, Dd2, HB3, 7G8 or GB4, 0.3% parasitemia, 2.5% hematocrit final concentration) were added. The plates were incubated at 37C in a humidified incubator in 5% CO2 for 72 h, and 2 ul lysis buffer (20 mM Tris HCl, 10 mM EDTA, 0.16% saponin, 1.6% triton X, 10X SYBR Green I (supplied as 10,000X final concentration by Invitrogen) was added to each well. The plates were mixed for 25 sec with gentle shaking and incubated overnight at room temperature in the dark. The following morning, fluorescence intensity at 485(14) nm excitation and 535(25) nm emission wavelengths was measured on an EnVision (Perkin Elmer) plate reader. Plate reads were normalized relative to the control inhibitor (0.29 uM artemisinin) and vehicle (DMSO) wells present on each plate and then corrected by an algorithm using vehicle-only control plates at the beginning and end of the compound plate stack. References Shah, S. (2010). The Fever: how malaria has ruled humankind for 500,000 years. New York, Sarah Crichton Books. CDC web site, http://www.cdc.gov/malaria/about/biology/index.html Mu, J., Myers, R.A., Jiang, H., Liu, S., Ricklefs, S., Waisberg, M., Chotivanich, K., Wilairatana, P., Krudsood, S., White, N.J., et Plasmodium falciparum genome-wide scans for positive selection, recombination hot spots and resistance to antimalarial drugs Nature Genetics 2010, 42, pp 268-271 Bennett TN, Paguio, M., Gligorijevic, B., Seudieu, C., Kosar, A. D., Davidson, E., and Roepe, P. D. Novel, rapid, and inexpensive cell-based quantification of antimalarial drug efficacy Antimicrobial Agents Chemother. 2004, 48(5): pp 1807-10 Yuan J, Johnson RL, Huang RL, Wichterman J, Jiang HY, Hayton K, Fidock DA, Wellems TE, Inglese J, Austin CP, Su XZ. […]
Potency is the fitted concentration of half-maximal effect.

| Structure (SMILES) | Potency |
| --- | --- |
| CC1=C[C@@H](COc2ccccc2)O[C@@]2(C1)C(=O)N(Cc1ccccc1)c1ccccc12 | inactive |
| COC1=C[C@H](C(=O)NCc2ccc(OC)cc2)C(C)C(c2ccccc2)CC1=O (stereo not given in full) | inactive |
| C=CC1(O)C(OC)=CC2C(=O)C1C(c1ccccc1)C2C (stereo not given) | inactive |
| C=CCC(Nc1ccc(OC)cc1)(C(=O)OCC)c1ccccc1 (stereo not given) | inactive |
| C=CC1=C2C=C(C3CC3)N(CC3CC3)C=C2C(=O)C(C)(OC(=O)c2ccco2)C1=O (stereo not given) | inactive |
| CC1(OC(=O)c2ccc(Cl)nc2)C(=O)C=C2C=C(c3ccsc3)OC=C2C1=O (stereo not given) | inactive |
| O=C1CCC=C1C(O)c1ccc2c(c1)OCO2 (stereo not given) | inactive |
| COC(=O)N1C2=C(c3ccccc3[C@@H]1CC(=O)O)[C@@H]1O[C@@H](C2)c2ccccc21 | inactive |
| CC(C)CON=C1C[C@@H](O)[C@@H](O)[C@@H]2[C@H]3C(=O)N(c4ccc(F)cc4F)C(=O)[C@@H]3CC[C@H]12 | inactive |
| COC(=O)C[C@H]1c2ccccc2[C@@H]2C(=C[C@@H](C)[C@H]3C(=O)N(O)C(=O)[C@H]32)N1C(=O)OC | inactive |
| CCN1C(=O)N[C@@H](CCc2ccccc2)[C@@H](C(=O)OC)[C@H]1C | inactive |
| CC(C)(C)Nc1oc(-c2ccccc2)nc1-c1ccccc1F | inactive |
| COC[C@@H](OC(C)=O)[C@H]1OCc2ccccc2[C@@H]1C=Cc1ccccc1 | inactive |
| CCCC[C@]12Cc3cc(C#N)ccc3[C@H](O1)c1c(c3ccccc3oc1=O)O2 | inactive |
| c1ccc(CCc2nc(-c3ccccc3)oc2Nc2ccc3ccccc3c2)cc1 | inactive |
| CCCCC1=CC2=CC(=O)C(C)(OC(=O)CCc3ccccc3)C(=O)C2=CO1 (stereo not given) | inactive |
| CC(CCN1CCCCc2nc(C)c(C)cc21)=NOC[C@@H](O)[C@H]1O[C@@H]2OC(C)(C)O[C@H]2[C@@H]1O | inactive |
| COc1ccc2c(c1)O[C@@H](c1ccc3c(c1)OCO3)[C@H](OC(=O)Nc1ccc(OC(F)F)cc1)C2=O | inactive |
| COC(=O)C(C(C)=O)[C@@H](NC(=O)NCc1ccccc1)c1ccccc1 (stereo not given in full) | inactive |
| C=CCC12OC3(OC)CC1[C@H](C)[C@@H](c1ccccc1)C2[C@@]3(C)O (stereo not given in full) | inactive |

| Structure (SMILES) | Potency |
| --- | --- |
| COC[C@H]1O[C@@H](c2c(OC)cc(OC)cc2OC)[C@H](OC)[C@@H](OC)[C@H]1OC | inactive |
| C[C@H]1[C@H](O)[C@@H](N=[N+]=[N-])CCO[C@H]1c1ccccc1 | inactive |
| CC(C)C(=O)NC(=O)[C@@H]1CCCN1C(=O)C=Cc1ccccc1 | inactive |
| COC(=O)C=C[C@H]1c2ccccc2[C@@H](OC)[C@@H]1C | inactive |
| CC(C)[C@@H](OCc1ccccc1)[C@H](C)C=NO[C@H](C)c1cn([C@@H]2COC[C@@H]2O)nn1 | inactive |
| CC1(OC(=O)C2CCCC2)C(=O)C=C2C=C(c3ccsc3)N(c3cccc(C#N)c3)C=C2C1=O (stereo not given) | inactive |
| CCOC(=O)C1=CN(CCC=C(C)C)C(=O)N(C(C)=O)C1c1ccccc1 (stereo not given) | inactive |
| CC(C)=CCN1C(=O)[C@]2(O[C@H](COc3ccccc3)CC3=CCCC32)c2c(Br)cccc21 (stereo not given in full) | 1900 nM (active) |
| C[C@@H]1C[C@](C)(C(=O)c2ccco2)C=C1c1ccco1 | inactive |
| COC(=O)N[C@H](CC(C)=O)c1ccccc1 | inactive |
| CC1=CC[C@@H](C)O[C@@]2(C1)C(=O)Nc1ccccc12 | inactive |
| Cc1ccc([S+](=O)([O-])N[C@@H]2COC(=O)CC=C[C@H](C)COC(=O)N[C@@H](C)C(=O)CC=C[C@H]2C)cc1 | inactive |
| CC(CCN1CCc2nc(-c3ccccc3)c(-c3ccccc3)cc2C1)=NOC[C@@H](O)COCc1ccco1 | inactive |
| O=C1N[C@H](Cc2ccccc2)C(=O)N1Cc1cccc2ccccc12 | inactive |
| CC(C)=CCCC(C)=CCON=C1C[C@@H](O)[C@@H](O)[C@@H]2[C@H]3C(=O)N(c4cccc(Oc5ccccc5)c4)C(=O)[C@@H]3CC[C@H]12 | inactive |
| Cc1ccc(S(=O)(=O)NC(CCc2ccccc2)CC(=O)C(C)(C)C)cc1 (stereo not given) | inactive |
| C=CCOC(=O)N[C@H](C[N+](=O)[O-])c1ccccc1 | inactive |
| CCOC(=O)NN=Cc1ccccc1-c1cc(OC)ccc1OC | inactive |
| O=C1C2=C(C(=O)c3ccccc31)[C@H]1O[C@](c3ccsc3)(Cc3ccccc31)O2 | 1900 nM (active) |
| C#CCCCON=C1C[C@@H](O)[C@H](O)[C@H]2[C@@H]3C(=O)N(C[C@@H]4CCCO4)C(=O)[C@@H]3CC[C@@H]12 | inactive |
